BJeLR lethal = BJeLR cell viability loss. BJeLR (HRASV12) viability, CellTiter-Glo ATP luminescence, 48 h. inhibition, % (no concentration beside the values). 300,000 tested, 0.17% active. AID 1554; in the data active means inhibition above about 50%; inconclusive means no clear call, values can overlap the other calls
BoNT-F LC inh = inhibitors of Botulinum neurotoxin F light chain protease | Multiplex microsphere protease cleavage assay, flow cytometry | inhibition, % at 10 µM | 360,000 tested, 0.22% active; in the data active means inhibition above about 35%, passing the limit was not always enough; inconclusive means no clear call, values can overlap the other calls
BoNT-A LC inh2 = inhibitors of Botulinum neurotoxin A light chain protease | multiplex microsphere protease substrate cleavage, flow cytometry | inhibition, % at 10 µM | 360,000 tested, 0.17% active | AID 588499
SARS 3CLpro inh = SARS-CoV 3CLpro protease inhibition; recombinant SARS-CoV 3CLpro, quenched FRET peptide cleavage; P0C6X7; AID 1706; 290,000 tested, 0.14% active; inhibition, % at 6 µM; in the data active means inhibition above about 12%
Bead autofluor = flagged as autofluorescent in microsphere protease counterscreen; compound autofluorescence counterscreen, microsphere flow cytometry; hits give high values; fluorescence intensity (no concentration beside the values); 360,000 tested, 3.1% active; in the data active means fluorescence intensity above about 16000; inconclusive means no clear call, values can overlap the other calls
Anthrax LF inh2 = blocks Bacillus anthracis lethal factor protease; inhibition, % at 10 µM; multiplex microsphere protease cleavage assay, LF; 360,000 tested, 0.12% active
Of the large screens only hits and unclear results are named; the others gave an inactive call. Rows were chosen to be rich in hits. Some 3.6% of all compounds tested hit in one or more screens of this group. Unless noted, no stated cut-off is given here; in the data, active means inhibition above about 30%; inconclusive means no clear call, values can overlap the other calls; inactive means below that.

c1ccc2sc(-c3ccc4c(c3)OCO4)nc2c1	Bead autofluor 21120 (no result: BJeLR lethal)
CCc1cccc(CC)c1NC(=O)C1CN(S(=O)(=O)c2ccccc2)CCN1S(=O)(=O)c1ccccc1 (stereo unspecified)	none
COc1ccc(/C=C/C(=O)NC(C)C)cc1Br	Bead autofluor 22011
CC[C@@]1(O)C(=O)OCc2c1cc1n(c2=O)Cc2cc3ccccc3nc2-1	BJeLR lethal 91 (no result: BoNT-F LC inh, BoNT-A LC inh2, Bead autofluor, Anthrax LF inh2)
Cc1ccc(-c2nc(N/N=C/c3ccccc3[N+](=O)[O-])c3ccccc3n2)cc1	Bead autofluor 16971
c1ccc(-c2nnc(N3CCCC3)nc2-c2ccccc2)cc1	none
CC(Oc1ccc2oc(-c3ccccc3)c(C(=O)O)c2c1)C(=O)O (stereo unspecified)	Bead autofluor 16623
CCOC(=O)c1nc(C)n(-c2cc(Cl)cc(Cl)c2)n1	Bead autofluor 17779
CCOc1cc(S(=O)(=O)NCc2ccccc2)c(OCC)cc1-n1cnnn1	BoNT-A LC inh2 inconclusive, Bead autofluor 21889
Cc1cc(-n2c(SCC(=O)Nc3ccc(Br)cc3)nc3n[nH]c(C)c3c2=N)ccc1Cl	none
COc1cccc(C(O)c2ncc(-c3ccc(Cl)cc3)[nH]2)c1 (stereo unspecified)	none (no result: BJeLR lethal, SARS 3CLpro inh)
O=C(NCc1ccc(Cl)c(Cl)c1)c1ccco1	none (no result: BoNT-F LC inh, BoNT-A LC inh2, Bead autofluor, Anthrax LF inh2)
Cc1cc2nc(C3CCCCC3)c(Cc3ccccc3)n2c(C)c1Br	none (no result: BJeLR lethal, SARS 3CLpro inh)
O=C(NCc1cccnc1)c1cc2ccccc2oc1=O	Bead autofluor 22899
Nc1ccc(S(=O)(=O)N2CCCC2C(=O)O)cc1 (stereo unspecified)	none
O=C(Nc1cccnc1)c1noc2c1CCCC2	Bead autofluor 26961
COC(=O)c1cc(Cl)c(NC(=O)c2ccc(F)cc2)cc1OC	none
O/C(=C\Sc1nnc(Cc2ccccc2)o1)c1ccc(F)cc1	none
O=C(CSCc1cnn(-c2ccccc2)c1-n1cccc1)NCc1ccccn1	none
CCOC(=O)c1nc(Nc2ccc(C(C)=O)cc2)c2ccccc2n1	none
COC(=O)c1cnc(SC)nc1C	BoNT-A LC inh2 inconclusive, Bead autofluor 20134
O=C(O)CCCNC(=O)c1ccc(NC(=O)Cc2ccc(Cl)cc2)cc1	none
C/C(=N\Nc1nc(N)cc(Cl)n1)c1cccc([N+](=O)[O-])c1	Bead autofluor 22572
CCOC(=O)/C=C1\CC(=O)Nc2nonc2N1	Bead autofluor 22714
O=C(CCS(=O)(=O)c1ccc(Br)cc1)N1CCN(c2ccc(Cl)cc2)CC1	Bead autofluor 20319
CSc1ccccc1C(=O)Nc1cccc(C)c1	BoNT-A LC inh2 inconclusive, Bead autofluor 17403
Cc1ccc([N+](=O)[O-])cc1NC(=O)CCCOc1ccccc1	Bead autofluor 16846
CCC(C)NCCOCCOc1ccc(Cl)cc1Br (stereo unspecified)	BoNT-F LC inh 35
O=[N+]([O-])c1cccc(S(=O)(=O)N2CCN(c3ccccn3)CC2)c1	none
COc1ccc(NC(=O)c2ccco2)c(OC)c1	none
COc1ccc(C(=O)NCCNC(C)=O)cc1S(=O)(=O)NCc1ccc(Cl)cc1	Bead autofluor 19992
C(=N\n1cnnc1)/c1ccc2c(c1)OCCO2	none
COc1ccc(CN(C(=O)c2snc(C(N)=O)c2N)C(C(=O)NC(C)(C)C)c2ccco2)cc1 (stereo unspecified)	Bead autofluor 21460
CC1=C(C(=O)N2CCOCC2)CC(CC(=O)NC2CCCCC2)C(=O)N1Cc1ccc(F)cc1 (stereo unspecified)	none (no result: BJeLR lethal, SARS 3CLpro inh)
Cn1cccc1Cc1nnc(SCC(=O)Nc2ccc3c(c2)OCCO3)n1-c1ccc(F)cc1	none
O=C1C2=C(SCCS2)C(=O)N1c1ccccc1	Bead autofluor 19116
CCN(CC)CCSc1nc(O)c(-c2ccccc2)c(=O)[nH]1	Bead autofluor 17285
CCCCN1C2=NC(c3ccccc3)CN2c2ccccc21 (stereo unspecified)	none (no result: SARS 3CLpro inh)
Cn1c(CN2CCCC2)nc2cc(NC(=O)c3ccc(Cl)cc3)ccc21	none
COc1ccc2c(c1)C(C1=C(O)CC(C)(C)CC1=O)C1=C(CC(C)(C)CC1=O)O2 (stereo unspecified)	Bead autofluor 24480
CCOC(=O)CNC(=O)COc1coc(CN2CCN(c3ccccc3F)CC2)cc1=O	BoNT-A LC inh2 38
COc1ccc(S(=O)(=O)N2CC3C4C=CC(C4)C3C2)cc1 (stereo unspecified)	none
Cc1ccc(Oc2ncccc2C(=O)NC2CCSC2=O)cc1 (stereo unspecified)	none
COc1ccc(CCNC(=O)c2cc(S(=O)(=O)N3CCc4ccccc43)ccc2F)cc1OC	none (no result: BJeLR lethal, SARS 3CLpro inh)
CCC1(O)C(=O)OCc2c1cc1n(c2=O)Cc2cc3cc(O)ccc3nc2-1 (stereo unspecified)	none (no result: BJeLR lethal, SARS 3CLpro inh)
CCNC(=O)CC1SC(=Nc2cccc(Cl)c2C)N(C)C1=O (stereo unspecified)	Bead autofluor 16300
CC(C)NC(=O)c1ccc2sc([C@H]3C[C@H](O)[C@@H](CO)O3)nc2c1	none (no result: BJeLR lethal, SARS 3CLpro inh)
C=CCn1c(NCc2ccccc2)nc2ccccc21	none
Cc1ccc(NC(=O)C2CCCN2C(=O)Oc2ccccc2)cc1C (stereo unspecified)	Bead autofluor 17854
O=C(c1ccc(Cl)cc1)c1cnc(Nc2ccccc2Cl)s1	BoNT-A LC inh2 inconclusive, Bead autofluor 20938
S=c1[nH]nc(Cn2cnc3ccccc32)n1-c1ccccc1Cl	none
CCN(C(=O)COC(=O)c1oc2ccc(OC)cc2c1C)C1CCS(=O)(=O)C1 (stereo unspecified)	none (no result: BJeLR lethal, SARS 3CLpro inh)
CCc1ccc(NC(=S)N(CCC(C)C)C2CCN(C(C)=O)CC2)cc1	none
COc1ccc(-c2nnc(SC(C)C(=O)Nc3nccs3)n2Cc2ccccc2)cc1OC (stereo unspecified)	Bead autofluor 20588
COc1cnc(SCc2c(Cl)cccc2Cl)nc1Cl	Bead autofluor 20944
Cc1onc(-c2ccccc2Cl)c1C(=O)N1C=CC(C(F)(F)Cl)=NCC1	Bead autofluor 22372
Cn1cc(C2N3CC4(C)CN2CC(C)(C3)C4=O)c2ccccc21 (stereo unspecified)	none (no result: BJeLR lethal)
CC1=NC(Nc2nc(C)c3ccccc3n2)=NC(C)(C)C1	Bead autofluor 24864
CC(=O)N1CCc2cc(NC(=O)C3(C)CCN3Cc3ccccc3OC(F)F)ccc21 (stereo unspecified)	none (no result: BJeLR lethal, SARS 3CLpro inh)
Cc1ccc(C(=O)CCC2CCCCC2=O)cc1 (stereo unspecified)	BoNT-A LC inh2 inconclusive, Bead autofluor 19947
Cc1ccc(CCNC(=O)C2CCCN(C(=O)N(C)C)C2)cc1 (stereo unspecified)	Bead autofluor 25529
Cc1cc(C)n(CC(=O)n2nc(C)cc2C)n1	none
Cc1cccc(C(=O)Oc2coc(CSc3nnc(NC(=O)C4CC4)s3)cc2=O)c1	BoNT-A LC inh2 54.8
